{
  "source": "PubChem BioAssay (NCI)",
  "note": "“And” between values parts separate entries of the source, which are not always exact repeats. Equal values may be shown once. About 83,000 compounds went through this panel and 20% of them were active in at least one assay; those are over-represented in the sample as a whole.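 Testing used 96-well plates and a 48-hour single-concentration exposure. Example: -40 means 40% of the starting cells died.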 The source made the active and inactive calls. How the source made its calls: active means growth percent below 10; inactive means the rest.",
  "data": [
    {"test_system": "HL-60(TB) leukemia", "assay": "NCI-60 one-dose screen, 48 h (100 = growth as untreated, 0 = no growth, -100 = all killed)", "details": "10 µM unless noted", "values": [
      {"molecule": "O=C(NN1C(=O)/C(=C/C=C/c2ccc([N+](=O)[O-])o2)SC1=S)c1ccc(O)cc1", "growth": "-41.8% (active)"},
      {"molecule": "CN(C)c1nc(NCCNS(=O)(=O)c2ccc(C3=Nc4c(N)nc(N)nc4NC(c4ccccc4)C3)cc2)nc(Nc2ccc(F)cc2)n1", "note": "(stereo not given)", "growth": "-6.76% (active)"},
      {"molecule": "O=C(CNc1nc(-c2ccccc2)cs1)Nc1ccc([N+](=O)[O-])cc1", "growth": "5.69% (active)"},
      {"molecule": "COc1ccc(NC(=O)Nc2ccc(OCc3ccc(F)cc3)cc2)cc1", "growth": "83.1% (inactive)"},
      {"molecule": "O=C(O)c1cccc(-c2ccc(/C=N/NC(=O)c3[nH]c4ccc(Br)cc4c3-c3ccccc3)s2)c1", "growth": "42.4% (inactive)"},
      {"molecule": "COc1ccc(-c2cc(C(=O)N=Nc3c(O)[nH]c4ccc(Br)cc34)c3ccccc3n2)cc1", "growth": "21.1% (inactive)"},
      {"molecule": "CC(=O)OC[C@@]1(C)C2CC[C@]3(C)C(CC=C4C5CC(C)(C)CC[C@]5(C(=O)Nc5ccc(Br)cc5)CC[C@]43C)[C@@]2(C)C[C@@H](OC(C)=O)[C@@H]1OC(C)=O", "note": "(stereo not given in full)", "growth": "32.3% (inactive)"},
      {"molecule": "CN1CCN(c2ccc(C(=O)/C=C/c3cc(Br)ccc3F)cc2)CC1", "growth": "-22.1% (active)"},
      {"molecule": "CCN1CCN(Cc2ccc(C(=O)Nc3cccc(Nc4ccc5c(OC)cccc5n4)c3)cc2C(F)(F)F)CC1", "growth": "-57.1% (active)"},
      {"molecule": "C#C[C@]1(O)CC[C@H]2[C@@H]3CC=C4c5sc(Nc6ccc(C(F)(F)F)cn6)nc5CC[C@]4(C)[C@H]3CC[C@@]21C", "growth": "1.27% (active)"},
      {"molecule": "O=C(O)c1cccc(-c2ccc(/C=N/NC(=O)c3[nH]c4ccc(Br)cc4c3-c3ccccc3)o2)c1", "growth": "88.5% (inactive)"},
      {"molecule": "O=C1CCCc2cc(OCC(=O)N3CCCCC3)ccc2N1", "growth": "91.9% (inactive)"},
      {"molecule": "COc1ccc(-c2nc3ccccc3n2CC(=O)N=Nc2c(O)[nH]c3ccc(OC)cc23)cc1", "growth": "37.6% (inactive)"},
      {"molecule": "CC1(C)CC[C@]2(C(=O)O)CC[C@]3(C)C(=CCC4[C@@]5(C)C[C@@H](O)[C@@H]6OC(c7cccc(Br)c7)OC[C@@]6(C)C5CC[C@]43C)C2C1", "note": "(stereo not given in full)", "growth": "7.87% (active)"},
      {"molecule": "CN1CCN(C(=O)Oc2cc3c(c4ccccc24)[C@H](CCl)CN3C(=O)c2cc3cc(OCCCN4CCC4)ccc3[nH]2)[C@H]2CSSC[C@H]21", "growth": "-22.8% (active)"},
      {"molecule": "O=CNc1ccc(-n2cnc3cc(-c4ccc(O)cc4)ccc32)cc1", "growth": "64.2% (inactive)"},
      {"molecule": "CCOC(=O)C1=C(N)N(c2ccc(C)cc2)C2=C(C(=O)CC(C)(C)C2)C1c1ccccc1Br", "note": "(stereo not given)", "growth": "-11.2% (active)"},
      {"molecule": "COc1cc(-c2nc3cc(Cl)c(Cl)cc3[nH]2)ccc1OCc1nnc(-c2cccs2)o1", "growth": "72% (inactive)"},
      {"molecule": "Cn1cc(-c2nc(N)nnc2-c2c[nH]c3ccc(Br)cc23)c2cc(Br)cnc21", "growth": "-35.8% (active)"},
      {"molecule": "COc1cc2nc(SCc3ccccc3)n(-c3ccc(Cl)cc3)c(=O)c2cc1OC", "growth": "34.8% (inactive)"},
      {"molecule": "COc1ccc2[nH]c(O)c(N=Nc3nc(-c4ccc(Br)cc4)cs3)c2c1", "growth": "73.5% (inactive)"},
      {"molecule": "Cc1cccc(-c2nc(Nc3cccc(S(N)(=O)=O)c3)c3ccccc3n2)c1", "growth": "44.9% (inactive)"},
      {"molecule": "COc1ccc(C2OC[C@@]3(C)C4CC[C@]5(C)C(CC=C6C7CC(C)(C)CC[C@]7(C(=O)O)CC[C@]65C)[C@@]4(C)C[C@@H](O)[C@@H]3O2)cc1", "note": "(stereo not given in full)", "growth": "46.9% (inactive)"},
      {"molecule": "N/C(=N\\c1nc2ccc([N+](=O)[O-])cc2s1)NC(=O)Nc1ccccc1Cl", "growth": "67.3% (inactive)"},
      {"molecule": "CC1(C)CC(=O)C2=C(C1)OC(N)=C(c1nc3ccccc3[nH]1)C2c1ccc(Cl)cc1", "note": "(stereo not given)", "growth": "22% (inactive) and 106% (inactive)"},
      {"molecule": "CC(C)c1ccc(C(=O)Nc2sc3c(c2C(N)=O)CCC(=O)C3=O)cc1", "growth": "96.9% (inactive)"},
      {"molecule": "O=C(N/N=C/c1ccsc1)c1[nH]c2ccc(Br)cc2c1-c1ccccc1", "growth": "-33.7% (active)"},
      {"molecule": "Nc1nn2c(-c3cc4cc(Br)ccc4oc3=O)ccnc2c1N=Nc1ccccc1", "growth": "92.7% (inactive)"},
      {"molecule": "CCCn1c(=O)c2[nH]c(-c3ccc(OCc4nc5ccc(C(F)(F)F)cc5[nH]4)cc3)nc2n(CCC)c1=O", "growth": "55.9% (inactive)"},
      {"molecule": "COc1ccc2nc(Nc3cccc(NC(=O)c4ccc(CN5CCN(C)CC5)c(C(F)(F)F)c4)c3)ccc2c1", "growth": "-47.8% (active)"},
      {"molecule": "COC(=O)/C=C/c1cccc2c1C(=O)NC(C)(c1cc3cc4ccccc4cc3oc1=O)N2", "note": "(stereo not given)", "growth": "54.7% (inactive)"},
      {"molecule": "Cc1cc(C)nc(NS(=O)(=O)c2ccc(N/C(N)=N/c3nccc(-c4cccs4)n3)cc2)n1", "growth": "1.77% (active)"},
      {"molecule": "CC(=O)Nc1cccc(-c2nc3cc(-c4ccc(O)cc4)ccc3n2C)c1", "growth": "20.7% (inactive)"},
      {"molecule": "COc1ccc(NC(=O)Cn2c(/C=C/c3ccc([N+](=O)[O-])cc3)nc3ccccc3c2=O)cc1", "growth": "112% (inactive)"},
      {"molecule": "CN1CCN(Cc2ccc(C(=O)Nc3cccc(Nc4ccc5cc(O)ccc5n4)c3)cc2C(F)(F)F)CC1", "growth": "-70.2% (active)"},
      {"molecule": "COc1cc2oc(-c3cccc(C(=O)Nc4ccc(Cl)cc4)c3)cc(=O)c2c(OCC(=O)N[C@@H](Cc2ccccc2)C(=O)O)c1OC", "growth": "115% (inactive)"},
      {"molecule": "CCCCSc1nc(Nc2ccc(S(N)(=O)=O)cc2)c(C#N)c(-c2cc(OC)c(OC)c(OC)c2)n1", "growth": "-28% (active)"},
      {"molecule": "Cc1ccc2c(c1)C(=O)/C(=C/c1ccc([N+](=O)[O-])cc1)S2", "growth": "107% (inactive)"},
      {"molecule": "Fc1ccc(Nc2nnc(-c3c[nH]c4ccccc34)o2)cc1", "growth": "44.8% (inactive)"},
      {"molecule": "CN(C)c1nc(NCCNS(=O)(=O)c2ccc(C3=Nc4c(N)nc(N)nc4NC(c4ccc(Cl)cc4)C3)cc2)nc(Nc2ccc(F)cc2)n1", "note": "(stereo not given)", "growth": "-13.8% (active)"}
    ]}
  ]
}
